Hits are enriched below; roughly 5.4% of the tested compounds scored in any of these assays.
VACV Venus inh: inhibitors of vaccinia virus (Venus reporter) | Vaccinia virus Venus reporter expression, fluorescence | Potency, µM (titrated, usually from 36.5 µM), inactives show at the top dose activity change, negative = inhibition, actives largely listed as inhibitors | 330,000 compounds, 0.46% hits | AID 720580; calls by dose curve; tested in A549 cells; also: nearly all actives have a fitted effect of over 30% in size
VACV mCherry inh: inhibitors of vaccinia virus infection (mCherry reporter signal) | Vaccinia virus mCherry reporter infection, fluorescence | Potency, µM (highest dose often 36.5 µM), without a hit: at the highest dose activity change, negative = inhibition, usual class: inhibitors | 310,000 compounds, 0.63% hits; calls by dose curve; tested in A549 cells; also: nearly all actives have a fitted effect of over 35% in size
LASV entry inh: inhibitors of Lassa virus binding or cell entry; Lassa virus pseudotype entry inhibition, cell reporter; 300,000 compounds, 1.2% hits; Potency, µM (doses to about 37.9 µM), for inactives: top-dose activity change, negative = inhibition, actives largely listed as inhibitors; calls by dose curve; tested in HEK293 cells; also: nearly all actives have a fitted effect of over 50% in size
MARV entry inh: blocks Marburg virus binding to or entry into cells. Potency, µM (top dose mostly 37.8 µM), without a hit: top-dose activity change, negative = inhibition, hits mostly inhibitors. Marburg virus pseudotyped entry inhibition, cell reporter. AID 540276. 300,000 compounds, 1.8% hits; calls by dose curve; tested in HEK293 cells
FMDV inh: antivirals against foot and mouth disease virus. FMDV antiviral cell-based qHTS. Potency, µM (top dose mostly 57.9 µM), for inactives: at the highest dose activity change, negative = inhibition, most hits filed as inhibitors. 410,000 compounds, 1.2% hits. AID 1159524; calls by dose curve; tested in HEK293T cells; also: read-out not given here; nearly all actives have a fitted effect of over 45% in size
Sm TGR inh: blocks Schistosoma mansoni thioredoxin glutathione reductase; Q962Y6; purified TGR, DTNB reduction, TNB absorbance 405 nm; Potency, µM (highest dose often 114 µM), for inactives: at the highest dose activity change, negative = inhibition, hits mostly inhibitors; 360,000 compounds, 3% hits; active = well fitted inhibition curve with a large enough effect; inconclusive = small, poorly fitted or top-dose-only effect; inactive = no such curve, though single readings can be large or run the other way; also: nearly all actives have a fitted effect of over 60% in size
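TGR 20 nM + NADPH 100 uM (dispensed conc.), cpd preinc 15 min RT; start with NADPH (500 uM addition) then DTNB (15 mM addition). Kinetic TNB absorbance, 405 nm filter. Four-parameter Hill fit across titration.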
Numbers without * were called inactive; i = inactive; ? = inconclusive; . = no result given; ! = a repeat was not active; [ ] = another dose, or the depositor's remark. % is scaled to controls: 0 for no effect and ±100 for the full control effect; potency is read from the fitted curve at half-maximal effect.

SMILES | VACV Venus inh | VACV mCherry inh | LASV entry inh | MARV entry inh | FMDV inh | Sm TGR inh
O=C(Nc1ccc2oc(-c3ccncc3)nc2c1)c1cccs1 | -3% | -6% | -5% | ? | 0% | -16%
Cc1ccc(NCCN(C)C)c2c(=O)c3cc(O)ccc3sc12 | ? | 1.4µM* | 4µM* | ? | -23% | .
CC(CN1CCc2nnc(CNC(=O)c3cccc(F)c3)n2CC1)c1ccccc1 (configuration not stated) | -10% | -12% | . | . | -6% | .
CCOc1cc(/C=C/c2nc3cc(C)c(C)cc3s2)ccc1OCC(=O)N1CCOCC1 | -2% | -11% | -12% | -19% | -13% | 3%
Cc1ccc(SC[C@H](c2ccccc2)N2CCN(C)CCC2=O)cc1 | -9% | -5% | . | . | 50% | 40µM*
Cc1ccsc1-c1nc(CN(C)C(C2CC2)C2CC2)c(C)o1 | -18% | -4% | -8%[46.1 µM] | 8.9µM* | -15% | ?
O=C(CN1C(=O)c2ccccc2S1(=O)=O)c1cccc(Br)c1 | -10% | i | 1.3µM* | ? | 10µM* | -19%
CCOC(=O)c1c(NC(=O)/C=C/C(=O)O)sc(C)c1-c1ccc(C(C)(C)C)cc1 | ? | ? | ? | 10µM* | 18µM* | -2%
O=C(Cn1nc(-c2ccco2)ccc1=O)Nc1cc(Cl)ccc1Cl | . | . | . | . | -1% | 5.6µM*
COc1ccc(/C=C/c2nc(C#N)c(N3CCCCC3)o2)cc1OC | -25% | i | -30%[46.1 µM] | ? | -4% | 6%
Cc1c(N2C(=O)/C(=C\C3CC=CCC3)SC2=S)c(=O)n(-c2ccccc2)n1C (configuration not stated) | -2% | -15% | 3% | ? | 25µM* | 28µM*
COc1ccc2c(Sc3ccc(C)cc3)c(C(=O)NCCc3ccccc3)[nH]c2c1 | -30% | ? | 0%[46.1 µM] | -16%[46.1 µM] | 16% | -4%
Cc1coc(C)c1C(=O)CC1(O)C(=O)N(CCc2ccccc2)c2ccccc21 (configuration not stated) | . | . | -14% | ? | -6% | 14µM*
COc1ccc(CCNc2ncnc3onc(C)c23)c(OC)c1 | -26% | ? | -11%[46.1 µM] | . | 13µM* | 2%
CCN1CCN(c2ccc(S(=O)(=O)N3CCCCC3)cc2NC(=O)c2ccc([N+](=O)[O-])s2)CC1 | 10µM* | 8.9µM* | ? | ? | -28% | -7%
C=C(C(=O)c1ccccc1)C(C)CC(=O)c1ccccc1 (configuration not stated) | -25% | ? | ? | ? | 28µM* | -18%
O=C(Nc1c(C(=O)N2CCN(c3ccccc3)CC2)oc2ccccc12)c1ccc(Br)o1 | -5% | i | ? | ? | 43% | -2%
Cc1cc(C)cc(NC(=O)c2ccc3c(c2)nnn3C2CCCC2)c1 | -20% | -17% | ? | . | ? | 10%
CC(=O)OC(C)(C)/C=C/C(=O)[C@](C)(O)[C@H]1[C@H](O)C[C@@]2(C)[C@@H]3CC=C4[C@H](C[C@H](O)C(=O)C4(C)C)[C@]3(C)C(=O)C[C@]12C | 8.9µM* | ? | 0.29µM* | ? | 18µM* | -3%
CC1CN(C(=O)c2cccc(S(=O)(=O)N3CCN(c4ccc(F)cc4)CC3)c2)CC(C)O1 (configuration not stated) | -16% | -23% | ? | -29% | -24% | ?
O=C(c1ccccc1Br)N(Cc1ccco1)C1CCS(=O)(=O)C1 (configuration not stated) | 5% | -6% | 2%[46.1 µM] | 9%[46.1 µM] | -20% | -16%
Cc1cccc(NC(=O)c2ccccc2NC(=O)C2CCCCC2)c1C | 6% | -14% | ? | -23% | . | 13µM*
O=C1NC(=Nc2ccc(O)cc2)S/C1=C/c1ccco1 | ? | ? | 4.6µM* | ? | 5% | 25µM*
COc1cc2c(cc1OC)C(COc1ccc3c(C)cc(=O)oc3c1)N(C(=O)Cc1ccc(F)cc1)CC2 (configuration not stated) | 0% | 7% | 3%[46.1 µM] | 8%[46.1 µM] | 0% | -2%
O=C(NN=Cc1cccc([N+](=O)[O-])c1)c1cc(-c2cccnc2)nc2ccccc12 | . | . | . | . | 28µM* | .
SMILES | VACV Venus inh | VACV mCherry inh | LASV entry inh | MARV entry inh | FMDV inh | Sm TGR inh
CC(=O)NCCCNC(=S)NCCCN(Cc1ccc(Cl)cc1)c1ccc(Br)cn1 | 11µM* | ? | . | . | -11% | .
CCOC(=O)c1c(C)oc2c1c(CN1CCN(CCO)CC1)c(O)c1ccccc12 | -20% | -18% | 11% | ? | -31% | 0.28µM*
NCc1ccc(-c2nc(-c3ccc(Cl)c(O)c3)c(-c3ccncc3)[nH]2)cc1 | . | . | -19% | . | . | .
CN1C(=O)/C(=C/c2ccccc2F)Sc2ccc(C(=O)NCC3CCCO3)cc21 (configuration not stated) | . | . | . | . | -25% | -15%
CNc1nc(N/N=C/c2cc3c(cc2[N+](=O)[O-])OCO3)nc(Nc2ccccc2)n1 | . | . | ? | 16µM* | ? | -2%
CCC(c1nnnn1Cc1ccco1)N(Cc1cc2cc(C)cc(C)c2[nH]c1=O)CC1CCCO1 (configuration not stated) | -4% | -15% | -1% | ? | 0% | 22µM*
COc1ccc(C(=O)NC(=S)Nc2ccc(N3CCN(C(C)=O)CC3)cc2)cc1[N+](=O)[O-] | -14% | -17% | -2% | 5% | -27% | 8.9µM*
CN1C(=O)CC(N2CCC(C(N)=O)CC2)C1=O (configuration not stated) | -7% | -14%[1.46 µM] | -2% | 9% | -3% | -16%
Cc1nn(C(C)(C)C)c(OC(=O)c2ccc3c(c2)OCO3)c1Sc1ccccc1 | ? | ? | ? | ? | ? | 2%
CC(/C=C/c1ccc(C)o1)=C\C(=O)O | . | . | . | 1% | -19% | 7.9µM*
CCC1CN(C)C2Cc3c([nH]c4ccccc34)C(=O)CC1C2C(=O)OC (configuration not stated) | -2% | -4% | . | . | 0% | 45µM*
O=C(C1=C[C@@H](c2ccc(Br)cc2)C[C@@H](OCc2ccc(CO)cc2)O1)N1CCN(Cc2ccc3c(c2)OCO3)CC1 | -26% | -14% | . | . | ? | -30%
CC1=C(C(=O)OCCNC(=O)c2ccccc2O)C(c2ccccc2[N+](=O)[O-])C(C(=O)OCC2CCCO2)=C(C)N1 (configuration not stated) | ? | i | 10µM* | ? | 28µM* | -2%
COc1ccccc1N1CCN(c2ccnc3cc(Cl)ccc23)CC1 | -28% | 11µM* | ? | ? | -11% | -1%
CCOC(=O)c1ccc(NC(=O)c2ccc(=O)n(Cc3cccc(C)c3)c2)cc1 | -26% | -26% | ? | . | ? | 1%
Cc1nc(N2CCOCC2)nc(Oc2ccccc2)c1[N+](=O)[O-] | . | . | . | . | -25% | 7.1µM*
Cc1cccc(N2C(=O)CC(N3CCC(c4nc5ccccc5[nH]4)CC3)C2=O)c1 (configuration not stated) | . | . | 3% | 29% | 3% | 35µM*
CCOC(=O)c1cc(CC)sc1N1C(=O)CC(Sc2ncccc2C(=O)O)C1=O (configuration not stated) | -10% | -7% | 8%[46.1 µM] | -4%[46.1 µM] | -10% | 25µM*
Cc1c(N/N=C(\C#N)C(=O)c2ccc(Cl)cc2)c(=O)n(-c2ccccc2)n1C | ? | 11µM* | ? | 4.1µM* | -2% | -4%
C#CCOCCOCCOCCNc1nc(N2CCN(C(=O)CCCCCCCCCCNC(=O)[C@@H](CCSC)n3cc(CCO)nn3)CC2)nc(N2CCN(C(=O)CCCCCCCCCCNC(=O)[C@@H]([C@H](C)O)n3cc(C)nn3)CC2)n1 | ? | -1% | . | . | -24% | -24%
Cc1nn(-c2ccccc2)c(Cl)c1/C=N/NC(=O)OC(C)(C)C | -17% | -7% | ? | ? | -20% | -10%

Source: PubChem BioAssay
